Screening results as filed in PubChem BioAssay.
HCMV inh: human cytomegalovirus inhibition. HFF cells, HCMV-luciferase reporter, 72 h; active compounds read low. activity change, negative = inhibition, % at 57.5 µM. actives 4.5% (n = 410,000); in the data active = activity change below about -60%; inconclusive = no clear call, values can overlap the other calls; inactive = above about -39%
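HFF cells seeded 16 h at 37C, treated with compounds, infected with luciferase-reporter HCMV at MOI 1 PFU/cell; luciferase read at 72 h post infection, normalized to buffer-only and Salinomycin controls.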
FMDV inh: foot and mouth disease virus antiviral activity; FMDV antiviral cell-based qHTS; Potency, µM (highest dose often 57.9 µM), for the others: at the top dose activity change, negative = inhibition, most hits filed as inhibitors; actives 1.2% (n = 410,000); AID 1159524; calls by dose curve; tested in HEK293T cells; note: read-out not given here; potency is the fitted concentration of half-maximal effect; nearly all actives have a fitted effect of over 45% in size
AmpC no deterg: blocks E. coli AmpC beta-lactamase in detergent-free assay. AmpC nitrocefin hydrolysis, absorbance 480 nm, 0.0001% Triton. Potency, µM (top dose mostly 57.1 µM), for the others: at the top dose activity change, negative = inhibition, most hits filed as inhibitors. actives 0.52% (n = 330,000). AID 485341;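 note: potency is the fitted concentration of half-maximal effect; plate controls were no compound for no effect and no enzyme for full effect; nearly all actives have a fitted effect of over 20% in size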
Target sequence (P00811 whole entry, looked up): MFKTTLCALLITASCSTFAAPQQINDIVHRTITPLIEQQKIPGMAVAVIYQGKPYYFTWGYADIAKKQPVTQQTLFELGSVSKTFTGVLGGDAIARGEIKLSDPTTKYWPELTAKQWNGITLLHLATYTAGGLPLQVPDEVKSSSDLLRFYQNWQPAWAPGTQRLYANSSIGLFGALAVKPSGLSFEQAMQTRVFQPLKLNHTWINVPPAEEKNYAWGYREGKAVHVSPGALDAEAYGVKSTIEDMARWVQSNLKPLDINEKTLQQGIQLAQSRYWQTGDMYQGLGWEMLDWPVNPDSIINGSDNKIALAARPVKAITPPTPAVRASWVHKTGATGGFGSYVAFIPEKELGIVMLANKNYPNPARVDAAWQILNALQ
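AmpC (5.3 nM in the dispensed reagent) in 20 mM phosphate pH 7.0 with 0.01% (detergent screen) or 0.0001% Triton X-100 was preincubated with compounds for 15 min at room temperature. Nitrocefin was then added from an 800 uM solution, and hydrolysis was followed at 480 nm.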
AmpC inh detg: blocks E. coli AmpC beta-lactamase in detergent assay. actives 0.041% (n = 370,000). P00811. AmpC hydrolysis of nitrocefin, absorbance 480 nm, 0.01% Triton. Potency, µM (series often up to 114 µM), for the others: top-dose activity change, negative = inhibition, hits mostly inhibitors;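 note: potency is the fitted concentration of half-maximal effect; 0% = no-compound wells and -100% = no-enzyme wells; nearly all actives have a fitted effect of over 25% in size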
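20 mM phosphate pH 7.0 + 0.01% (detergent screen) or 0.0001% Triton X-100; 5.3 nM AmpC reagent; cpd preinc 15 min RT; nitrocefin (800 uM stock) to start; A480 q20 s × 4 min; Activity was normalised to no-enzyme and no-compound control wells.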
HCV inhibitor: HCV inhibition | Potency, µM (titrated, usually from 41.8 µM), without a hit: top-dose activity change, negative = inhibition, usual class: inhibitors | actives 3.4% (n = 340,000) | Huh7.5.1 HCVcc-Cre infection, luciferase reporter, 44 h; note: potency is the fitted concentration of half-maximal effect
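Reporter virus HCVcc-Cre (~0.5 moi) infects cells exposed to compound; seeding density 1,000 cells/well with 4 h settling beforehand. Luminescence, 15 sec read, taken 44 h post-infection following a 15 min RT substrate incubation.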
* = called active by the depositor; ? = inconclusive; . = not tested or not shown; ! = a repeat was not active; [ ] = remark or other dose. Only some compounds are listed: those with a hit (about 7.3% of all), similar ones and a draw of the others. Unless noted, calls come from the whole dose curve; as a rule, active = well fitted curve in the direction sought with a large enough effect; inconclusive = small, poorly fitted or top-dose-only effect, or another doubt; inactive = no such curve, though single readings can be large; an effect the other way counts as inactive or inconclusive. Unless noted, % is set by controls: 0 for no effect and ±100 for the full control effect.

SMILES | HCMV inh | FMDV inh | AmpC no deterg | AmpC inh detg | HCV inhibitor
CC(C)c1ccc(Nc2nc(NCc3ccco3)nc(N3CCOCC3)n2)cc1 | 15 | -12% | 1% | 3% | 10µM*
CCCCn1c(NC(=O)c2ccco2)c(C(=O)OCC)c2nc3ccccc3nc21 | -69* | . | 60% | -13% | -15%
O=C(NC1CCc2ccccc21)c1cc(COc2cncc(Cl)c2)on1 (stereo not given) | 61 | -25% | 18% | 11% | 13µM*
CCCn1c(SCC(=O)NC2CC2)nnc1-c1ccccn1 | 6 | -2% | -2% | 3% | 19%
Cc1ccc(NC(=O)CN2C(=O)COc3ccc(S(=O)(=O)N4CCOCC4)cc32)cc1N(C)C | -10 | -19% | 2% | 2% | 11%
COC(=O)c1cc(-c2ccc(C)cc2)c2c(=O)n(C)c(=O)n(C)c2n1 | -12 | 11% | . | 18% | .
CCc1ccc(-c2nc(C(N)=O)c3[nH]c(=O)n(-c4ccccc4OC)c3n2)cc1 | -98* | ? | -21% | ? | ?
CN(C)C=Nc1ncc2c3ccccc3n(CCN(C)C)c2c1C#N | -98* | 1% | 6% | ? | -6%
CCC1Nc2ncnc(N3CCN(c4ccccc4)CC3)c2N(Cc2ccc(C)cc2)C1=O (stereo not given) | 14 | -14% | 77% | ? | 2.8µM*
CCc1nc2ccccc2c(C(=O)OCC(=O)N(CCOC)c2c(N)n(Cc3ccccc3)c(=O)[nH]c2=O)c1C | ? | -25% | 171% | -13% | 14µM*
COc1ccc2nc(N/C(N)=N/C(=S)Nc3ccc(C)c(C)c3)nc(C)c2c1 | . | . | -23% | ? | 4µM*
COc1ccccc1Nc1c2c(nc3ccccc13)CCC2 | -68* | -26% | -10% | 4% | ?
CN1CCC(=C2c3ccccc3C(O)c3ccccc32)CC1 (stereo not given) | -13 | 7% | -2% | 1% | -6%
OC1CCCN(CC(O)COc2ccc(-c3ccccc3)cc2)C1 (stereo not given) | -1 | 11% | 29% | -2% | ?
Cc1cccc(C)c1-n1nnnc1C(CCc1ccccc1)N1CCC(n2c(=O)[nH]c3ccccc32)CC1 (stereo not given) | -94* | 10µM* | . | . | .
O=S(=O)(NCCC1=CCCCC1)c1c(Cl)cccc1Cl | -30 | 64% | -21% | -13% | -16%[8.37 µM]
COc1cc2c(cc1OC)CN(C(=O)c1ccc3[nH]c(C)c(C)c3c1)CC2 | 16 | -21% | 15% | -10% | -29%
COc1ccc2c(c1)OC[C@H]1[C@H]2N2C(=O)CN(Cc3ccc(C)cc3)C(=O)[C@@]2(C)[C@H]1c1ccccc1 | -12 | -14% | 54% | 5% | 11µM*
CCOc1ccc(C(=O)Nc2ccc3nn(-c4ccc(OC)c(Cl)c4)nc3c2)cc1 | -3 | -10% | . | -8% | .
Oc1ccccc1N=N/C(=N/Nc1ccccc1O)c1ccccc1 | 30 | 4% | -33% | -7% | 4%[8.37 µM]
CCNC(=O)N[C@H]1CC[C@@]23CCCN2C(=O)CCC[C@H]3[C@H]1C | -6 | . | . | . | .
COc1ccc(OC)c(NC(=O)c2cc(-c3cc(C)c(C)cc3O)n[nH]2)c1 | ? | 18% | ? | -6% | -11%
CS(=O)(=O)c1nc(-c2ccc(Br)cc2)cc(-c2ccccc2)c1C#N | -99* | ? | -37% | 2% | ?
COC(=O)[C@]12CCCCC=C1N(Cc1ccc3c(c1)OCO3)C(=O)[C@H](CC(=O)N1CCCCC1)C2 | -70* | -6% | . | . | .
NC(=O)c1cc(-c2ccccc2)nc(N2CCOCC2)n1 | -5 | 0% | ? | -2% | 5µM*
CCOc1ccccc1CN1CCN(CCCc2ccccc2)CC1CCO (stereo not given) | -2 | -28% | 22% | -15% | -3%
COc1ccccc1CNC(=O)C1CCN(Cc2nc(-c3ccc(Cl)cc3)oc2C)CC1 | 0 | . | . | . | .
Cc1ccc2c(c1)N(S(=O)(=O)c1cc(-c3onc(C)c3C)ccc1C)CCO2 | -67*! | ? | -6% | -14% | 5µM*
